Screen size: about 360,000 compounds; about 8,200 (2.3%) were called active. For the sample, actives were picked, then their nearest neighbours and some compounds at random. Unmarked numbers belong to inactive results. Cut-off read from the data, not from the text of the source: active = inhibition above about 27%; inactive = the rest.
The compounds below were run against Fructose-bisphosphate aldolase (Mycobacterium tuberculosis (strain ATCC 25618 / H37Rv)) (UniProt P9WQA3) (assay: M. tuberculosis aldolase activity blockers – biochemical, fluorescence, strain H37Rv, primary screen (AID 588726;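 note: 0% = vehicle and 100% = reference inhibitor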)). Conditions: purified M. tuberculosis FBA, fluorescence read-out, at 1 µM, active compounds read high.
Fructose-bisphosphate aldolase (Mycobacterium tuberculosis (strain ATCC 25618 / H37Rv)), sequence (P9WQA3 whole entry, looked up): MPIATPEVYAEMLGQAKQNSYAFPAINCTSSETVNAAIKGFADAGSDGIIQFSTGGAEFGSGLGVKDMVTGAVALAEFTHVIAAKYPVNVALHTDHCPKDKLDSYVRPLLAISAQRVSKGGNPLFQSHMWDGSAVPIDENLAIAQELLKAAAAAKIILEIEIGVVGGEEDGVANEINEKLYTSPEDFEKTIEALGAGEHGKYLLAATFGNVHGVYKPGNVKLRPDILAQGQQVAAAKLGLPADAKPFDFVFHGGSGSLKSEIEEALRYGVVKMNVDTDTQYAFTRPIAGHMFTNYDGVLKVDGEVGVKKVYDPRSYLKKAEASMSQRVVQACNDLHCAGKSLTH

Row | Compound | inhibition
1 | N#Cc1cccc(NC(=O)CCC2CCCC2)c1 | -3.71%
2 | Cc1ccc(Cc2c(-c3ccccc3)nc3ccc(Cl)cn23)cc1 | -2.09%
3 | CCOC(=O)N1CCN(C(=O)c2n[nH]c(=O)c3ccccc23)CC1 | -0.89%
4 | O=[N+]([O-])c1cnc2ccc3ccccc3c2c1 | 1.36%
5 | O=C(Nc1ccc(N2CCN(C(=O)c3ccccc3)CC2)c(Cl)c1)c1cccnc1 | -4.3%
6 | O=C(CN1C(=O)NC2(CCCC2)C1=O)Nc1ccc(F)c(F)c1F | -0.1%
7 | O=C1NC2(CCCCC2)N=C1c1ccccc1 | 1.74%
8 | Cc1ccccc1OCC(=O)NNC(=O)c1ccc(-n2cncn2)c([N+](=O)[O-])c1 | -1.97%
9 | CSc1ccc(CN2CCC2(C)C(=O)Nc2ccc(C)c(O)c2)cc1 (stereo not given) | -1.62%
10 | CCn1c(SCC(=O)Nc2nc(C)cs2)nnc1C(C)NC(=O)c1ccccc1 (stereo not given) | 0.82%
11 | COc1ccc2ccn(C)c2c1 | 0%
12 | O=C(Nc1ccc(Cl)cc1)C1Cc2c(-c3ccc4c(c3)OCO4)ccnc2O1 (stereo not given) | 26.8%
13 | O=C(N/N=C\c1ccc(-c2ccc(Cl)c(Cl)c2)o1)C(=O)N1CCCC1 | 1.03%
14 | Cc1ccc2nc(NCCCNC(=O)c3cnccn3)c(C#N)cc2c1 | 22.9%
15 | COc1ccc(C2CC(c3cccs3)=NN2c2ccccc2)cc1 (stereo not given) | 74% (active)
16 | CCOC(=O)c1[nH]c2ccc(OC)cc2c1NC(=O)CCN1CCN(Cc2ccccc2)CC1 | 49.8% (active)
17 | CN(C)CCCn1c(N)c(C#N)c2nc(C#N)c(C#N)nc21 | 61.1% (active)
18 | O=[N+]([O-])c1ccc2nc(-c3ccccn3)[nH]c2c1 | -3.65%
19 | CN(CCc1ccccn1)C1CCCN(S(=O)(=O)c2ccccc2Cl)C1 (stereo not given) | -1.97%
20 | CC(=O)N1CCOc2ccc(S(=O)(=O)N3CCC(C(=O)Nc4ccccc4F)CC3)cc21 | 3.64%
21 | N#Cc1nc(-c2ccc(OCc3ccccc3)cc2)oc1NCCCN1CCOCC1 | 92.7% (active)
22 | CC(C)C(=O)N1CCC2(CC1)Oc1ccc(F)cc1C(=O)C21CC(c2ccccc2)=NO1 (stereo not given) | 4.59%
23 | C[C@@H]1CN([C@H](C)CO)S(=O)(=O)c2ccc(C#CC3CCCCC3)cc2O[C@H]1CN(C)C(=O)Cc1ccncc1 | -2.18%
24 | CCCNC(=O)c1c(N)n(-c2ccc(S(N)(=O)=O)cc2)c2nc3ccccc3nc12 | 102% (active)
25 | Cc1ccc(CNC(=O)c2ccccc2CCc2ccccc2)cc1 | -1.34%
26 | COC(=O)c1ccc(C)c(NC(=O)Cn2c(C)csc2=O)c1 | -1.21%
27 | CCc1ccccc1NC(=O)CCOc1ccccc1 | 0.8%
28 | Cc1cc(C(=O)OCC(=O)c2c(N)n(C)c(=O)n(C)c2=O)c(C)o1 | 0.07%

Row | Compound | inhibition
29 | O=C(CC[C@H]1O[C@@H](n2ccc(=O)[nH]c2=O)[C@H](O)[C@@H]1O)N[C@H](Cc1ccccc1)C(=O)NCc1ccco1 | 1.72%
30 | COc1ccc2nc(-c3ccccn3)ccc2c1 | 77.3% (active)
31 | O=C(Cc1coc2ccc3ccccc3c12)NCc1cccs1 | 0.72%
32 | O=C(Cn1nnc(-c2ccc3c(c2)OCO3)n1)NCc1ccco1 | 1.83%
33 | CCOC(=O)c1cc2c(=O)n3ccccc3nc2n(CC(C)C)c1=NC(=O)c1c(-c2c(F)cccc2Cl)noc1C | 13.1%
34 | COc1cc(/C=C/C(=O)O)cc(S(=O)(=O)Nc2ccccc2SC)c1OC | -0.58%
35 | Cn1c(=O)c(C(=O)Nc2ncccn2)c(O)c2ccccc21 | 7.7%
36 | CC(C)Cc1ccc(-c2cc3nc(NCc4cccc(Cl)c4)ccn3n2)cc1 | 14.9%
37 | O=C(OCC(=O)N(CCc1ccccc1)Cc1ccccc1)c1ccccc1[N+](=O)[O-] | -2.21%
38 | O=C(CCC(=O)N/N=C/c1ccc(Br)o1)N/N=C/c1ccc(Br)o1 | 31.8% (active)
39 | Cc1ccc(Cc2c(-c3ccc(C)cc3)nc3c4ccccc4ccn23)cc1 | 4.37%
40 | COc1ccc(-c2cc(=O)oc3cc(OCC(=O)N(C)C4CCS(=O)(=O)C4)ccc23)cc1 (stereo not given) | 3.8%
41 | O=C(CSc1ncnc2c1oc1ccccc12)NC1CCCC1 | -1.09%
42 | COc1ccc(CNC(=O)CN(C(=O)c2csnn2)c2cnc3ccccc3c2)cc1 | 3.6%
43 | C=CCNc1nc(N)c(C(=C(C#N)C#N)c2ccccc2)s1 | 135% (active)
44 | Cc1ccc(C2=NN(C(=O)CSc3nc(N)cc(N)n3)C(c3ccco3)C2)cc1 (stereo not given) | 0.79%
45 | COCCNS(=O)(=O)c1cc(Br)ccc1OC | 0.54%
46 | Nc1scc(-c2ccncc2)c1Cl | -1.39%
47 | O=C(CSc1nc2c(cnn2-c2ccc(F)cc2)c(=O)[nH]1)N1CCCCCC1 | 2.6%
48 | O=C(CN(C(=O)c1csnn1)c1ccc(Br)cc1)NC1CCCC1 | 2.14%
49 | COc1ccc2c(c1)CCc1cn3ncc(C#N)c3nc1-2 | 522% [above what the read-out allows, likely interference] (active)
50 | Cn1c(=O)c2c(SCC(=O)NCC3CCCO3)nc(CC(C)(C)C)nc2n(C)c1=O (stereo not given) | -0.73%
51 | O=c1c(-c2ccccc2)coc2c(CN3CCOCC3)c(O)ccc12 | 36.3% (active)
52 | C=CCn1c(=O)n(C)c2c(=O)n(C)c(=O)n(C)c21 | 1.89%
53 | CN(CC(=O)Nc1ccccc1C(F)(F)F)C(=O)Cc1ccccc1F | -1.8%
54 | CC(C)(C)NS(=O)(=O)NC(=O)C1=C(N2CCCC2)COC1=O | -4.63%
55 | Cc1c(CCC(=O)O)c(=O)oc2c(C)c(OCc3ccccc3Cl)ccc12 | 5.47%
